Data published in PubChem BioAssay (NCI).
This is part of a sample that, as a whole, favours compounds with a hit. Of some 79,000 tested, about 15% had one in any assay. Activity calls are given as the source filed them. No stated cut-off is given here; in the data, active means growth inhibition above about 70%; inactive means the rest.

Assays:
[1] = NCI Yeast Anticancer Drug Screen. Data for the mec2-1 strain (AID 157); settings: S. cerevisiae mec2-1 strain, hits give high values
How it was run: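 Growth inhibition is read against vehicle-treated controls after compound exposure of the mec2-1 yeast strain, which is defective in DNA damage repair or cell cycle control.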

[2] = NCI Yeast Anticancer Drug Screen. Data for the rad14 strain (AID 159);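 further: 0% = growth of vehicle-treated control cultures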; settings: S. cerevisiae rad14 strain growth inhibition, hits give high values
How it was run: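 Test compounds were applied to a repair-deficient yeast strain. Its growth was then compared with that of cultures given vehicle alone, and inhibition was expressed relative to those controls.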

[3] = NCI Yeast Anticancer Drug Screen. Data for the sgs1 mgt1 strain (AID 161);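 further: 0% = growth of cultures given vehicle only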; settings: S. cerevisiae sgs1 mgt1 strain, hits give high values
How it was run: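 Yeast cells carrying a defined DNA-repair defect were exposed to test compounds. Growth inhibition was measured relative to vehicle-treated controls.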

[4] = NCI Yeast Anticancer Drug Screen. Data for the CLN2oe strain (AID 163);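 further: 0% = growth of vehicle-only control cultures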; settings: S. cerevisiae CLN2oe strain, hits give high values
How it was run: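 Compound-treated yeast; growth vs vehicle ctrl = % inhibition. Genetically altered strain (cell-cycle control).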

[5] = NCI Yeast Anticancer Drug Screen. Data for the cln2 rad14 strain (AID 165);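 further: 0% = growth equal to vehicle treated cultures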; settings: S. cerevisiae cln2 rad14 strain, hits give high values
How it was run: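 Growth inhibition, relative to vehicle-treated controls, is the read-out. The test organism is a yeast strain with defined genetic alterations, cln2 rad14.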

[6] = NCI Yeast Anticancer Drug Screen. Data for the bub3 strain (AID 167); settings: S. cerevisiae bub3 mutant strain, hits give high values
How it was run: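 Yeast carrying a defined mutation is treated with each compound, and growth is compared with that of vehicle-exposed cells to give inhibition.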

[7] = NCI Yeast Anticancer Drug Screen. Data for the wt2 strain (AID 169);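 further: 0% = growth of vehicle-treated yeast cultures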; settings: S. cerevisiae wt2 strain growth inhibition, hits give high values
How it was run: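 Compound exposure of yeast; growth compared with vehicle controls; inhibition reported.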

[8] = NCI Yeast Anticancer Drug Screen. Data for the mlh1 strain (AID 171);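 further: 0% = growth of vehicle-treated control cultures of the same strain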; settings: S. cerevisiae mlh1 strain growth inhibition, hits give high values
How it was run: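 Compounds are applied to a genetically altered yeast strain, and its growth is compared with that of vehicle-treated cultures to give percent inhibition.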

[9] = NCI Yeast Anticancer Drug Screen. Data for the sgs1 strain (AID 173);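 further: 0% = growth of vehicle-only control cultures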; settings: S. cerevisiae sgs1 mutant, hits give high values
How it was run: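 Compounds applied to genetically altered yeast; growth compared with vehicle-treated cultures to give % inhibition.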

[10] = NCI Yeast Anticancer Drug Screen. Data for the mlh1 rad18 strain (AID 175); settings: S. cerevisiae mlh1 rad18 strain growth inhibition, hits give high values
How it was run: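 Cells of a genetically altered yeast strain, deficient in DNA damage repair, were treated with compound. Their growth was then compared with that of vehicle-treated cultures to give inhibition.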

[11] = NCI Yeast Anticancer Drug Screen. Data for the rad18 strain (AID 177); settings: S. cerevisiae rad18 mutant growth inhibition, hits give high values
How it was run: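 Compounds are applied to a repair-deficient yeast strain, and growth is compared with that of vehicle-treated cultures to give percent inhibition.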

[12] = NCI Yeast Anticancer Drug Screen. Data for the rad52 strain (AID 147);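 further: 0% = growth of vehicle-treated control cultures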; settings: S. cerevisiae rad52 mutant growth inhibition, hits give high values
How it was run: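 DNA repair-defective yeast; compound exposure; growth scored against vehicle controls.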

[13] = NCI Yeast Anticancer Drug Screen. Data for the rad50EPP+ strain (AID 151);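 further: 0% = growth of vehicle-treated control cultures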; settings: S. cerevisiae rad50 mutant strain, hits give high values
How it was run: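 rad50EPP+ yeast treated with test compounds. Readout: growth vs vehicle control.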

[14] = NCI Yeast Anticancer Drug Screen. Data for the mgt1 strain (AID 153); settings: S. cerevisiae mgt1 mutant growth inhibition, hits give high values
How it was run: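 Growth inhibition relative to vehicle controls was scored for the mgt1 yeast strain after compound exposure.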

[15] = NCI Yeast Anticancer Drug Screen. Data for the rad50 strain (AID 155);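 further: 0% = growth of vehicle-only cultures of the same strain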; settings: S. cerevisiae rad50 strain growth inhibition, hits give high values
How it was run: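 Genetically altered yeast (DNA repair pathway); compound treatment; growth inhibition vs vehicle ctrl.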

[16] = at 5.0 µM (retest, dose inferred, filed as 0.5)
[17] = at 50.0 µM (retest, dose inferred, filed as 5.0)

Measured: growth inhibition

N#CC(C(=O)Nc1ccccc1)C1=C(Cl)C(=O)c2ccccc2C1=O (stereo unspecified)
inactive: [2]; at 1.2 µM -26% | [2]; at 3.7 µM 42% | [3]; [16] 8% | [4]; at 1.2 µM 4% | [4]; at 3.7 µM 45% | [5]; [16] 53% | [6]; at 1.2 µM -49% | [6]; at 3.7 µM -5% | [6]; [16] 62% | [7]; at 1.2 µM -3% | [7]; at 3.7 µM 26% | [8]; at 1.2 µM -3% | [8]; at 3.7 µM 41% | [9]; at 1.2 µM 8% | [9]; at 3.7 µM 41% | [10]; [16] 64% | [11]; at 1.2 µM -15% | [11]; at 3.7 µM -8%
active: [1]; at 100.0 µM 96% | [2]; at 11.0 µM 98% | [2]; at 33.0 µM 97% | [2]; at 100.0 µM 95% | [3]; [17] 98% | [3]; at 50.0 µM 93.1% | [4]; at 11.0 µM 98% | [4]; at 33.0 µM 97% | [4]; at 100.0 µM 96% | [5]; [17] 98% | [5]; at 50.0 µM 91.8% | [6]; at 11.0 µM 97% | [6]; at 33.0 µM 97% | [6]; [17] 98% | [6]; at 50.0 µM 92% | [6]; at 100.0 µM 95% | [7]; at 11.0 µM 95% | [7]; at 33.0 µM 97% | [7]; at 100.0 µM 95% | [8]; at 11.0 µM 98% | [8]; at 33.0 µM 97% | [8]; at 100.0 µM 97% | [9]; at 11.0 µM 96% | [9]; at 33.0 µM 97% | [9]; at 100.0 µM 96% | [10]; [17] 98% | [10]; at 50.0 µM 91% | [11]; at 11.0 µM 90% | [11]; at 33.0 µM 98% | [11]; at 100.0 µM 97%

Cc1cc(CO)c(O)c(CNCc2cc(C)cc(CO)c2O)c1
active: [12]; at 100.0 µM 98% | [14]; at 100.0 µM 98% | [15]; [17] 88% | [15]; at 50.0 µM 89.5% | [15]; at 100.0 µM 98% | [1]; at 50.0 µM 77.2% | [1]; at 100.0 µM 98% | [2]; at 100.0 µM 97% | [3]; at 50.0 µM 90.6% | [4]; at 100.0 µM 98% | [5]; at 50.0 µM 72% | [6]; at 100.0 µM 98% | [7]; at 100.0 µM 98% | [8]; at 100.0 µM 98% | [9]; at 100.0 µM 99% | [10]; [17] 96% | [10]; at 50.0 µM 74.3% | [11]; at 100.0 µM 98%
inactive: [12]; at 1.2 µM 4% | [12]; at 3.7 µM 8% | [12]; at 11.0 µM 14% | [12]; at 33.0 µM 22% | [13]; at 1.2 µM -24% | [13]; at 3.7 µM -23% | [13]; at 11.0 µM -33% | [13]; at 33.0 µM -29% | [13]; at 100.0 µM -13% | [14]; at 1.2 µM -13% | [14]; at 3.7 µM -17% | [14]; at 11.0 µM -18% | [14]; at 33.0 µM -9% | [15]; at 1.2 µM 2% | [15]; at 3.7 µM 7% | [15]; [16] -25% | [15]; at 11.0 µM 2% | [15]; at 33.0 µM 19% | [1]; at 1.2 µM -14% | [1]; at 3.7 µM -7% | [1]; [16] -32% | [1]; at 11.0 µM -27% | [1]; at 33.0 µM -18% | [1]; [17] 42% | [2]; at 1.2 µM -16% | [2]; at 3.7 µM -29% | [2]; at 11.0 µM -42% | [2]; at 33.0 µM 35% | [3]; [16] -2% | [3]; [17] 22% | [4]; at 1.2 µM -10% | [4]; at 3.7 µM -24% | [4]; at 11.0 µM -25% | [4]; at 33.0 µM -14% | [5]; [16] -17% | [5]; [17] 48% | [6]; at 1.2 µM -14% | [6]; at 3.7 µM -6% | [6]; [16] -21% | [6]; at 11.0 µM -13% | [6]; at 33.0 µM -13% | [6]; [17] 52% | [6]; at 50.0 µM 68.8% | [7]; at 1.2 µM -8% | [7]; at 3.7 µM -11% | [7]; at 11.0 µM -12% | [7]; at 33.0 µM -8% | [8]; at 1.2 µM -27% | [8]; at 3.7 µM -30% | [8]; at 11.0 µM -13% | [8]; at 33.0 µM -7% | [9]; at 1.2 µM 3% | [9]; at 3.7 µM 8% | [9]; at 11.0 µM 9% | [9]; at 33.0 µM 40% | [10]; [16] 17% | [11]; at 1.2 µM 1% | [11]; at 3.7 µM -6% | [11]; at 11.0 µM -4% | [11]; at 33.0 µM 4%
